# Measurements: PubChem BioAssay (EPA / NIEHS)
# “And” between values parts separate entries of the source, which are not always exact repeats. Equal values may be shown once. Some compounds were tested as several samples or in several runs, with calls that do not always agree. The source made the active and inactive calls. Rule for the calls: active = hit-call score of the fitted dose curve at least 0.9, where 1 is the maximum; inactive = score below 0.9.
# Key:
# [1] = ATG_E_Box_CIS: Attagene CIS-FACTORIAL HepG2 Assay for human Enhancer Box (E-box) (AID 2282936); settings: HepG2 E-box cis-reporter transcription, actives raise or lower the signal
# Procedure, shortened: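 Multiplexed CIS reporter system in transiently transfected HepG2 cells measures native transcription factor activity. Reporter RNA after 24 h exposure is profiled by RT-PCR-capillary electrophoresis.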
# [2] = ATG_M_61_CIS: Attagene CIS-FACTORIAL HepG2 Assay for M61 Transcription Factor (Internal Marker) (AID 2282937); settings: HepG2 Attagene CIS-FACTORIAL M61 internal marker reporter; actives raise or lower the signal
# Procedure, shortened: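 Multiplexed reporter mRNA assay, HepG2 human hepatoma cells, 24 h treatment. Signal: FAM-labelled, HpaI-digested RT-PCR fragments by CE. Fit: bidirectional, baseline DMSO.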
# [3] = ATG_EGR_CIS: Attagene CIS-FACTORIAL HepG2 Assay for human Early Growth Response 1 (EGR1) (AID 2282938); settings: HepG2 Attagene CIS-FACTORIAL EGR reporter mRNA; actives raise or lower the signal
# Procedure, shortened: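 Multiplexed cis-reporter system in human hepatoma HepG2 cells, transiently transfected. Cells are dosed for 24 h; reporter transcripts are amplified, fluorescently tagged and sized by capillary electrophoresis, with DMSO as negative control.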
# [4] = ATG_M_19_CIS: Attagene CIS-FACTORIAL HepG2 Assay for M19 Transcription Factor (Internal Marker) (AID 2282939); settings: HepG2 Attagene CIS-FACTORIAL M19 internal marker reporter; actives raise or lower the signal
# Procedure, shortened: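 HepG2 cells transiently transfected with cis-regulated multiple reporter transcription units were dosed for 24 h; reporter mRNA was quantified by RT-PCR, 6-FAM primer-extension labelling, HpaI digestion and capillary electrophoresis, with bidirectional fitting against DMSO baseline.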
# [5] = ATG_ERE_CIS: Attagene CIS-FACTORIAL HepG2 Assay for Estrogen Response Element (ERE) (AID 2282940); settings: HepG2 ERE cis-reporter, Attagene RNA transcript; actives raise or lower the signal
# Procedure, shortened: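 HepG2 cells transiently transfected with cis-promoter-driven multiplexed reporter transcription units report endogenous TF activity. After 24 h compound exposure, reporter mRNA is quantified by RT-PCR with capillary electrophoresis fluorescence; bidirectional fitting versus DMSO baseline.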
# [6] = ATG_Ets_CIS: Attagene CIS-FACTORIAL HepG2 Assay for human Erythroblast Transformation Specific (ETS) (AID 2282941); settings: HepG2 ETS cis-reporter transcription, actives raise or lower the signal
# Procedure, shortened: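 After transient cis-reporter transfection, HepG2 cells receive test chemical for 24 h. Reporter mRNA levels, measured by RT-PCR and capillary electrophoresis fluorescence, are analysed bidirectionally relative to the DMSO baseline.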
# [7] = molecular target: Hepatocyte nuclear factor 3-beta (Homo sapiens) (UniProt Q9Y261); assay: ATG_FoxA2_CIS: Attagene CIS-FACTORIAL HepG2 Assay for human Forkhead box A2 (FOXA2) (AID 2282942); settings: HepG2 cis-reporter transcription factor activity, 24 h; actives raise or lower the signal
# Procedure, shortened: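 Multiplexed cis-element reporter assay in transiently transfected HepG2. Twenty-four hours post-dosing, RNA was reverse-transcribed, amplified, FAM-labelled, HpaI-digested and separated by CE. Activity gain or loss relative to DMSO.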
# [8] = ATG_FoxO_CIS: Attagene CIS-FACTORIAL HepG2 Assay for human Forkhead box O (FoxO) (AID 2282943); settings: HepG2 Attagene cis-reporter, FoxO element, mRNA; actives raise or lower the signal
# Procedure, shortened: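 Values reflect reporter mRNA induction or loss in HepG2 cells 24 h post-dosing, fitted bidirectionally with DMSO as negative control and baseline. Detection used RT-PCR and fluorescence capillary electrophoresis.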
# [9] = ATG_GATA_CIS: Attagene CIS-FACTORIAL HepG2 Assay for human GATA Binding Protein (AID 2282944); settings: HepG2 GATA cis-element reporter, Attagene multiplex mRNA; actives raise or lower the signal
# Procedure, shortened: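 HepG2 cells transiently transfected with multiplexed cis-element reporter units reflecting endogenous transcription factor activity; reporter mRNA measured after 24 h dosing by RT-PCR, 6-FAM labeling, HpaI digestion and capillary electrophoresis. Bidirectional fitting versus DMSO baseline.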
# [10] = ATG_GLI_CIS: Attagene CIS-FACTORIAL HepG2 Assay for human Zinc Finger Protein GLI1 (AID 2282945); settings: HepG2, Attagene cis-factorial reporter mRNA, GLI element; actives raise or lower the signal
# Procedure, shortened: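 HepG2 cells transiently transfected with cis-promoter multiplexed reporter units report endogenous transcription factor activity. After 24 h chemical exposure, reporter mRNA was quantified by RT-PCR, 6-FAM labelling, HpaI digestion and capillary electrophoresis, with bidirectional fitting against DMSO.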
# [11] = ATG_GRE_CIS: Attagene CIS-FACTORIAL HepG2 Assay for human Glucocorticoid Response Elements (GRE) (AID 2282947); settings: HepG2 GRE cis-reporter, Attagene multiplex mRNA; actives raise or lower the signal
# Procedure, shortened: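 Following 24 h chemical exposure of transiently transfected HepG2 cells, total RNA was reverse-transcribed and reporter cDNA amplified, fluorescently labelled and sized by capillary electrophoresis. Signal gain or loss was fitted relative to DMSO vehicle.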
# [12] = ATG_ISRE_CIS: Attagene CIS-FACTORIAL HepG2 Assay for human Interferon Regulatory Factor 1 (IRF1) binding to an Interferon-Stimulated Response Element (ISRE) (AID 2282948); settings: HepG2 ISRE cis-reporter (Attagene), mRNA transcription readout; actives raise or lower the signal
# Procedure, shortened: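 Quantitation relies on labelled RT-PCR fragments separated by capillary electrophoresis. Human HepG2 cells bearing cis-promoter reporter constructs were treated 24 h; DMSO served as baseline for bidirectional fitting.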
# [13] = ATG_M_32_CIS: Attagene CIS-FACTORIAL HepG2 Assay for M32 Transcription Factor (Internal Marker) (AID 2282949); settings: HepG2 Attagene cis-factorial M32 reporter, mRNA; actives raise or lower the signal;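 note: background control marker of the multiplexed CIS panel rather than a real target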
# Procedure, shortened: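 HepG2 cells transiently transfected with multiplexed cis-regulated reporter units, dosed 24 h. Reporter mRNA quantified by RT-PCR, 6-FAM labelling, HpaI digestion and capillary electrophoresis; bidirectional fit vs DMSO.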
# [14] = ATG_M_06_CIS: Attagene CIS-FACTORIAL HepG2 Assay for M06 Transcription Factor (Internal Marker) (AID 2282950); settings: HepG2 Attagene CIS-FACTORIAL M06 internal marker reporter; actives raise or lower the signal
# Procedure, shortened: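 HepG2 cells transiently transfected with cis-regulated multiple reporter transcription units were exposed to chemical for 24 h; reporter mRNA was quantified by RT-PCR, 6-FAM primer labelling, HpaI digestion and capillary electrophoresis, fitted bidirectionally against DMSO.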
# [15] = molecular target: Hypoxia-inducible factor 1-alpha (Homo sapiens) (UniProt Q16665); assay: ATG_HIF1a_CIS: Attagene CIS-FACTORIAL HepG2 Assay for human Hypoxia Inducible Factor 1 (HIF1A) (AID 2282951); settings: HepG2 Attagene cis-factorial HIF1a reporter transcription; actives raise or lower the signal
# Procedure, shortened: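 Cis-element reporter constructs were transiently transfected into HepG2 cells, which were treated for 24 h; reporter RNA was reverse-transcribed, amplified, labelled and resolved by capillary electrophoresis.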
# [16] = molecular target: Hepatocyte nuclear factor 6 (Homo sapiens) (UniProt Q9UBC0); assay: ATG_HNF6_CIS: Attagene CIS-FACTORIAL HepG2 Assay for human Hepatocyte Nuclear Factor 6 (HNF6) (AID 2282952); settings: HepG2 Attagene cis-factorial HNF6 reporter transcription; actives raise or lower the signal
# Procedure, shortened: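 HepG2 cells transiently transfected with cis-element-driven multiplexed reporter units measuring endogenous transcription factor activity. After 24 h exposure, reporter mRNA quantified by RT-PCR, FAM-labelled fragments and capillary electrophoresis; bidirectional fitting versus DMSO.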
# [17] = molecular target: Heat shock factor protein 1 (Homo sapiens) (UniProt Q00613); assay: ATG_HSE_CIS: Attagene CIS-FACTORIAL HepG2 Assay for human Heat Shock Transcription Factor 1 (HSE) (AID 2282953); settings: HepG2 HSE cis-reporter, Attagene RNA transcription; actives raise or lower the signal
# Procedure, shortened: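 HepG2 cells transiently transfected with multiple reporter transcription units under cis-regulatory promoter control, measuring endogenous transcription factor activity. After 24 h chemical exposure, reporter mRNA quantified by RT-PCR, fluorescent labelling, HpaI digestion and capillary electrophoresis; bidirectional fit versus DMSO.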
# [18] = ATG_MRE_CIS: Attagene CIS-FACTORIAL HepG2 Assay for human Metal Responsive Element (MRE) (AID 2282954); settings: HepG2 MRE cis-reporter transcription, Attagene multiplex; actives raise or lower the signal
# Procedure, shortened: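 Step one: transfect HepG2 with cis-regulated reporter units. Step two: dose 24 h. Step three: isolate RNA, RT-PCR, 6-FAM label, HpaI digest, capillary electrophoresis. Fit bidirectionally to DMSO.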
# [19] = ATG_PBREM_CIS: Attagene CIS-FACTORIAL HepG2 Assay for human Phenobarbital-responsive Enhancer Module (PBREM) (AID 2282955); settings: HepG2 PBREM cis-reporter, Attagene multiplexed transcription; actives raise or lower the signal
# Procedure, shortened: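 Multiplexed cis-reporter readout in human hepatoma HepG2 cells; PBREM-regulated transcript quantified after 24 h exposure by fluorescent RT-PCR fragment analysis. Signal changes up or down fitted relative to DMSO.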
# [20] = molecular target: Paired box protein Pax-6 (Homo sapiens) (UniProt P26367); assay: ATG_Pax6_CIS: Attagene CIS-FACTORIAL HepG2 Assay for human Paired Box 6 (PAX6) (AID 2282956); settings: HepG2 CIS-FACTORIAL PAX6 reporter transcription, RNA readout; actives raise or lower the signal
# Procedure, shortened: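 After twenty-four hours of chemical exposure, transfected HepG2 cells are harvested for RNA. Cis-promoter reporter transcripts are amplified, fluorescently labelled and sized by capillary electrophoresis, with gain and loss of signal scored against DMSO.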
# Sequence of Paired box protein Pax-6 (Homo sapiens) (P26367 whole entry, looked up): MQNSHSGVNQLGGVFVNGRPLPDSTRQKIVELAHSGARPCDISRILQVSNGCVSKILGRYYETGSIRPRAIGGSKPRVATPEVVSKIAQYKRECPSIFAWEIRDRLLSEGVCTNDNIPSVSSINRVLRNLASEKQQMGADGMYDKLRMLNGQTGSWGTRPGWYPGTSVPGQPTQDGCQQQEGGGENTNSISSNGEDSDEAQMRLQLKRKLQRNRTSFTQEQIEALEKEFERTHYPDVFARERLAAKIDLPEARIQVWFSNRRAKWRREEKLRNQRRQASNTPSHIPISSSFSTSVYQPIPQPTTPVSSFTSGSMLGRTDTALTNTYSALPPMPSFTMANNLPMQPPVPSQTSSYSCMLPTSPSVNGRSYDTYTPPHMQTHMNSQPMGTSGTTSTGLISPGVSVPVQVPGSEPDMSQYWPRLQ
# Sequence of Hepatocyte nuclear factor 6 (Homo sapiens) (Q9UBC0 whole entry, looked up, the tested form may be a part): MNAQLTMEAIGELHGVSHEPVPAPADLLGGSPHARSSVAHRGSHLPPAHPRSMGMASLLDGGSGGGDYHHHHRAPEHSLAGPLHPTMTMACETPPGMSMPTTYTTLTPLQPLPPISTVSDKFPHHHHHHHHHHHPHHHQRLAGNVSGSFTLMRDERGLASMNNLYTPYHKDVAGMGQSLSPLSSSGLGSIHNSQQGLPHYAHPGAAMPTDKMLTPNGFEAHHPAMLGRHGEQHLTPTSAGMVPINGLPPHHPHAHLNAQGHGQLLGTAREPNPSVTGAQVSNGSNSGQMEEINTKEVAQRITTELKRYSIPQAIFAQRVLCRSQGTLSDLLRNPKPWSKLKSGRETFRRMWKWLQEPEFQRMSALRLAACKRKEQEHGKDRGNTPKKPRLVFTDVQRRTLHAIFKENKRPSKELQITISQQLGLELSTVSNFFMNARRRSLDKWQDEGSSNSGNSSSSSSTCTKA
# Sequence of Hepatocyte nuclear factor 3-beta (Homo sapiens) (Q9Y261 whole entry, looked up): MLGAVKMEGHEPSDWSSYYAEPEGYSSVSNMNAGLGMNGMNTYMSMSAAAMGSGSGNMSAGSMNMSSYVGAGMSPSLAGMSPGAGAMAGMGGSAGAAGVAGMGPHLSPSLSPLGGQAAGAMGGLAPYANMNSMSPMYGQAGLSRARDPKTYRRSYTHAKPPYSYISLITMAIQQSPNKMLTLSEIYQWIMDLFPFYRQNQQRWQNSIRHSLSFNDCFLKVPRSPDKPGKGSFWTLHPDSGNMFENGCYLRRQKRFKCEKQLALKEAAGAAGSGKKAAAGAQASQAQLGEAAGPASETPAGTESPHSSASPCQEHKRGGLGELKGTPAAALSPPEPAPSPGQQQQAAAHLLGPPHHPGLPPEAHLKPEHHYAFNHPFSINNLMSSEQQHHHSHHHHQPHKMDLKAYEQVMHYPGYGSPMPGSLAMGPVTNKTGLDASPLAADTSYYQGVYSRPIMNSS
# Sequence of Heat shock factor protein 1 (Homo sapiens) (Q00613 whole entry, looked up): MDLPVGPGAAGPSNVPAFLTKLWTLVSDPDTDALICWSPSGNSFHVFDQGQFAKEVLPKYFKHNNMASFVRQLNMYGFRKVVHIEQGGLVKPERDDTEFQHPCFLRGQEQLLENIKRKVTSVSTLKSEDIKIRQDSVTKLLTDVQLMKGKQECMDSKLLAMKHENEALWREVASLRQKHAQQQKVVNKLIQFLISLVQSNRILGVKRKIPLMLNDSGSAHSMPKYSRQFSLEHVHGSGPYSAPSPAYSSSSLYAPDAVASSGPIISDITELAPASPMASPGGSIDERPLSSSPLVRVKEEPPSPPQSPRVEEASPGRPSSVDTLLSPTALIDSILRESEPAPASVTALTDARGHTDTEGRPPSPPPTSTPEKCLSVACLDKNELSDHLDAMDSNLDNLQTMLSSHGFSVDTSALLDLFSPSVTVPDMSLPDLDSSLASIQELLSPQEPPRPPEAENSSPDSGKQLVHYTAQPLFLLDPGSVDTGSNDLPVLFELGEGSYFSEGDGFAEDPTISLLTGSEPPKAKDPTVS
# Sequence of Hypoxia-inducible factor 1-alpha (Homo sapiens) (Q16665 whole entry, looked up): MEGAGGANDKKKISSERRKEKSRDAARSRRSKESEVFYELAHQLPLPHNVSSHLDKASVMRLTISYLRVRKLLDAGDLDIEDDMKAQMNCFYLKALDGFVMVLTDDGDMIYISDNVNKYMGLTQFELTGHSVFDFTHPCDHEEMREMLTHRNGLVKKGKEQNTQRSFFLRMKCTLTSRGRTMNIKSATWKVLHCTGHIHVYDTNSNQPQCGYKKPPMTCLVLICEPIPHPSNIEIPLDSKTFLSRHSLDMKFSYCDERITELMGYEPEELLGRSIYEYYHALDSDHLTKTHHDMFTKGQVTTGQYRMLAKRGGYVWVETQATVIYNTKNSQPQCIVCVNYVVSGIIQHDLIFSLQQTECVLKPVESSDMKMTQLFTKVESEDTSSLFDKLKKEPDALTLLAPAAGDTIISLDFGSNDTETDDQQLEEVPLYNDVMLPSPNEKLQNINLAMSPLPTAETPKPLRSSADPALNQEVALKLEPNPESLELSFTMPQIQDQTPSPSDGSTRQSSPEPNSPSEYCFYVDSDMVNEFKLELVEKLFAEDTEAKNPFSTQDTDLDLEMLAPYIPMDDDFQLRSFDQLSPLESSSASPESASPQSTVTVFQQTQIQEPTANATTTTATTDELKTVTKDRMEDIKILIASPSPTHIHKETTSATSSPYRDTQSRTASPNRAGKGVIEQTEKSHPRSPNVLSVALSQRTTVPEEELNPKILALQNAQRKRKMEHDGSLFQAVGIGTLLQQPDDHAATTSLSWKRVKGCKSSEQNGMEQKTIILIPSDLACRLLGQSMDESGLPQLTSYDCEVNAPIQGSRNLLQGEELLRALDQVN
structure (smiles),measurement,setting,value
Oc1c(Cl)c(Cl)c(Cl)c(Cl)c1Cl,AC50,[1],67.8 µM (active)
same,outcome,[1],inactive
same,outcome,[2],inactive
same,AC50,[3],29.4 µM (active) and 11.2 µM (active)
same,outcome,[3],inactive
same,outcome,[4],inactive
same,AC50,[5],13.4 µM (active)
same,outcome,[5],inactive
same,AC50,[6],21.5 µM (active)
same,outcome,[6],inactive
same,outcome,[7],inactive
same,AC50,[8],33.6 µM (active)
same,outcome,[8],inactive
same,outcome,[9],inactive
same,AC50,[10],82 µM (active)
same,outcome,[10],inactive
same,outcome,[11],inactive
same,AC50,[12],78.7 µM (active) and 51 µM (active)
same,outcome,[12],inactive
same,outcome,[13],inactive
same,outcome,[14],inactive
same,AC50,[15],3.43 µM (active) and 20.6 µM (active)
same,outcome,[15],inactive
same,AC50,[16],25.9 µM (active)
same,outcome,[16],inactive
same,AC50,[17],31.5 µM (active) and 75.4 µM (active) and 142 µM (active)
same,AC50,[18],50 µM (active) and 40.9 µM (active) and 78.8 µM (active)
same,AC50,[19],18.1 µM (active) and 7.11 µM (active)
same,outcome,[19],inactive
same,AC50,[20],50 µM (active) and 14 µM (active) and 34 µM (active)
COc1ccc(O)c(C(C)(C)C)c1,outcome,[1],inactive
same,outcome,[2],inactive
same,AC50,[3],100 µM (active)
same,outcome,[4],inactive
same,outcome,[5],inactive
same,AC50,[6],111 µM (active)
same,outcome,[7],inactive
same,outcome,[8],inactive
same,outcome,[9],inactive
same,outcome,[10],inactive
same,outcome,[11],inactive
same,outcome,[12],inactive
same,outcome,[13],inactive
same,outcome,[14],inactive
same,AC50,[15],52.6 µM (active)
same,outcome,[16],inactive
same,outcome,[17],inactive
same,AC50,[18],148 µM (active)
same,AC50,[19],25.7 µM (active)
same,AC50,[20],146 µM (active)
